Several values for one entry are separate records, joined by “and”; a condition that tells them apart may be missing. Identical values can stand only once. About 140 (9.3%) of roughly 1,500 compounds were called active. This is one part of a sample in which actives are shown more often than they occur. The rule behind the calls is not given here.
Experiment: false positives in methylated H4 peptide AlphaScreen detection – biochemical, cherry-picked samples, artefact control for NSD2 inhibitor project, dose response (AID 1053174);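 note: actives lower the AlphaScreen signal from the preloaded product and count as artifacts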

AbsAC35, active:
CCS(=O)(=O)C1=NN2C(=N)/C(=C\c3ccc(SCc4ccco4)o3)C(=O)N=C2S1 18.7 µM
Cc1cc2c(=Cc3ccc(N(C)C)cc3)c3ccccc3n2[n+]1C 14.4 µM
CC(C)c1ccc(S(=O)(=O)/N=C2\C=C(NS(=O)(=O)c3ccccc3)C(=O)c3ccccc32)cc1 11.3 µM
CC(=O)c1ccc2c(c1)C1C=CCC1C(C(=O)O)N2 (stereo not given) 13.9 µM
CSc1ccc(/C=N/Nc2cccc(C(=O)O)c2)cc1 12 µM
CN(C=[N+](C)C)c1cccc2c1C(=O)c1ccccc1C2=O 15.2 µM
CC1CCCC(C)N1/N=C/c1ccc(O)c(O)c1 (stereo not given) 10.9 µM
CCn1nc([N+](=O)[O-])c(C(C#N)c2nc3cc(C(F)(F)F)ccc3s2)c(Cl)c1=O (stereo not given) 22.2 µM
Cc1ccc2[nH]c(/C(C#N)=C/c3ccc(O)c(O)c3)nc2c1 22.9 µM
CC1COCC(C)N1C1=C(Cl)C(=O)c2ccccc2C1=O (stereo not given) 12.2 µM
COc1cc(OC)c(OC)cc1CCC(C)NCCC(c1ccccc1)c1ccccc1 (stereo not given) 11.1 µM
Cc1ccc(-n2[nH]c(C)c(/C=N/Nc3ccc([N+](=O)[O-])cc3[N+](=O)[O-])c2=O)cc1C 13.4 µM
CCN1/C(=C/c2ccc3cc(C)ccc3[n+]2CC)Sc2cc(C)c(C)cc21 19.3 µM and 11.4 µM
O=C(Cc1nnc(NC(=O)c2ccccc2)s1)N/N=C\c1ccc(O)c(O)c1 10.6 µM
N#C/C(=C/c1ccc(O)c(O)c1)C(=O)NCc1ccc(Cl)cc1 14.6 µM
CN(C)c1ccc(CNCCC(Cc2ccccc2)c2ccco2)cc1 (stereo not given) 16.6 µM
O=C(COC(=O)c1ccccc1)Nc1ncc([N+](=O)[O-])s1 21.8 µM
Cc1ccccc1NC1=C/C(=N\S(=O)(=O)c2ccc(C(=O)O)cc2)c2ccccc2C1=O 11.8 µM
O=C(O)CCCNc1cc(N2CCN(C(=O)c3ccco3)CC2)c2noc3c2c1C(=O)c1ccccc1-3 11.2 µM
N=C1/C(=C/c2ccc(O)c(O)c2)C(=O)N=C2SC(CC(=O)N3CCCC3)=NN12 10.6 µM
COc1ccccc1-c1nnc2n1N=C(c1ccc(O)c(O)c1)CS2 18.5 µM
CCN(c1ccccc1)S(=O)(=O)c1cc(C(=O)O)ccc1C 17.7 µM
CC(C)c1ccc(S(=O)(=O)N2CCN(CC(=O)c3ccc(O)c(O)c3)CC2)cc1 14.6 µM
CN(C)C=O.O=C(O)c1ccccc1NS(=O)(=O)c1ccc(N/N=C/c2ccc(O)c(O)c2)c([N+](=O)[O-])c1 10.8 µM
COc1cccc2c(SCC(=O)N/N=C/c3ccc(O)c(O)c3)cc(C)nc12 12.7 µM
CCN(CC)c1ccc(/C=C/c2ccc3ccc(OC)cc3[n+]2CC)cc1 11.4 µM
O=C(O)CCNc1ccc(NCCC(=O)O)c2c1C(=O)c1ccccc1C2=O 11.8 µM
COCC/N=c1\scc(-c2ccco2)n1/N=C/c1ccc(O)c(O)c1O 11.7 µM
CCc1ccc(S(=O)(=O)/N=C2\C=C(NS(=O)(=O)c3ccccc3)C(=O)c3ccccc32)cc1 15.7 µM
N#C/C(=C/c1ccc(O)c(O)c1)c1nc2ccccc2[nH]1 15 µM
O=S(=O)(O)c1cc(O)c(N=Nc2ccc(O)cc2O)c2ccccc12 12.8 µM
Cc1ccc(C)c(S(=O)(=O)/N=C2\C=C(NS(=O)(=O)c3ccccc3)C(=O)c3ccccc32)c1 11.3 µM
Cc1ccc(NC(=O)CCCCCC2NC(=O)NC2C)cc1 (stereo not given) 13.9 µM
NCCc1c(-c2ccccc2)n(-c2ccccc2)c2ccccc12 18.5 µM
O=C(Oc1ccccc1)c1cc(O)c(O)c(O)c1 17.2 µM
CC1=NN(c2ccccc2)C(=O)C1/C=C1\NC(=S)NC1=O (stereo not given) 28.8 µM
O=C1N=C(Nc2ccccc2Cl)S/C1=C\c1cccc([N+](=O)[O-])c1O 17.4 µM
O=C(CN1CCN(S(=O)(=O)c2ccc(Cl)cc2)CC1)c1ccc(O)c(O)c1 14.7 µM
O=[N+]([O-])c1ccccc1/C=C\C=N\N1CCN(c2ccccc2)CC1 17.5 µM
CC(C)(C)c1ccc(S(=O)(=O)/N=C2\C=C(NS(=O)(=O)c3ccccc3)C(=O)c3ccccc32)cc1 13 µM
O=C1/C(=C\c2cccc(O)c2O)SC(=S)N1Cc1ccccc1 14.9 µM
Cc1cccc(C)c1N=Nc1c(C)cc(O)cc1C 20.6 µM
O=S(=O)(O)c1cc(Cl)cc(N=Nc2ccc(O)cc2O)c1O 14.5 µM
Nc1ccc(Nc2ccccc2)c(S(=O)(=O)O)c1 31.6 µM
Cc1[nH]c(O)nc1C(=O)CCCCC(=O)OCC(=O)Nc1ccccn1 11.4 µM
O=[N+]([O-])c1ccc(N2CCCC2)cc1N1CCCC1 18.9 µM
O=C(O)c1ccccc1N=N/C(=N/Nc1cc(S(=O)(=O)O)ccc1O)c1ccccc1 13.7 µM
Cc1ccc(S(=O)(=O)/N=C2\C=C(Nc3cccc(C(=O)O)c3)C(=O)c3ccccc32)c(C)c1 11.5 µM
O=C(/C=C/c1ccc(O)c(O)c1)c1ccccc1O 20.7 µM
CC1=C/C(=C\c2ccc(Br)o2)C(=O)O1 25.7 µM
CCN(CC)c1ccc2c(-c3ccc(S(=O)(=O)O)cc3S(=O)(=O)[O-])c3ccc(=[N+](CC)CC)cc-3oc2c1 14.9 µM
COc1ccc(S(=O)(=O)N2CCN(CC(=O)c3ccc(O)c(O)c3)CC2)cc1 12.5 µM
Cc1cc(C=O)c(C)n1-c1ccc(N2CCCCC2)c([N+](=O)[O-])c1 17.3 µM
CCCn1nc([N+](=O)[O-])c(C(C#N)c2nc3ccccc3s2)c(Cl)c1=O (stereo not given) 13.4 µM
O=C1NC(=O)/C(=C\c2ccc(O)cc2O)S1 18.9 µM

Reference: ChEMBL document CHEMBL1201862, “PubChem BioAssay data set” (2004)
